Screening results: PubChem BioAssay, The Scripps Research Institute Molecular Screening Center
Shown are actives, neighbours in structure and some others; about 2.4% of the full set was active somewhere.
CHO-K1 Ca PAM: nonselective activator or artifact in parental CHO-K1 calcium assay; AID 602247; ATP EC20, Fluo-8 calcium fluorescence; 0% at ATP EC20, 100% at ATP max; hit rate 0.02% among 360,000; activation, % at 3 µM;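 active = activation above the run cutoff, the mean activation of all test compounds plus 3 SD, cut at about 40% in these data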;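 also: peak over basal fluorescence ratio in a 140 s read after ATP addition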
CHO-K1 Ca antag: nonselective inhibitor or artifact in parental CHO-K1 cells. ATP-induced calcium, Fluo-8 fluorescence. inhibition, % at 3 µM. hit rate 0.6% among 360,000;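 active = inhibition above a per-plate cutoff, the plate's mean sample inhibition plus 3 SD, cut at about 24% in these data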
CHRM1 PAM: potentiates human M1 receptor response to acetylcholine; activation, % at 3 µM; AID 588819; CHO-K1 hM1, Fluo-8 calcium fluorescence, ACh EC20; 0% = ACh EC20, 100% = maximal ACh; hit rate 0.088% among 360,000; P11229; in the data active = activation above about 19%, passing the limit was not always enough
CHRM1 antagonist: human CHRM1 antagonism; P11229; CHO-K1 hM1, Fluo-8 calcium fluorescence, ACh EC80 antagonist; inhibition, % at 3 µM; hit rate 1.3% among 360,000;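 active = percent inhibition above its own plate's cutoff, namely the mean of that plate's compound wells plus 3 SD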;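 also: peak over basal fluorescence ratio during 140 s after agonist addition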
M1 ag parental: counter-screen for M1 agonists: effect in parental CHO-K1 cells. activation, % at 3 µM. hit rate 0.48% among 360,000. AID 602248. Fluo-8 calcium fluorescence; scaled to maximal ATP response, vehicle zero; in the data active = activation above about 15%;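 also: untransfected CHO-K1 host cells lacking M1 receptor as counterscreen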
M1 ag: activates human CHRM1 receptor | P11229 | CHO-K1 hM1, Fluo-8 calcium fluorescence, agonist mode; 0% DMSO, 100% acetylcholine EC100 | activation, % at 3 µM | hit rate 0.33% among 360,000 | AID 588814;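 active = activation above the run's mean compound activation plus 3 SD, cut at about 16% in these data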;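 also: peak over basal fluorescence ratio within a 140 s kinetic read after compound addition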
A number is an active result; – = inactive.

SMILES | CHO-K1 Ca PAM | CHO-K1 Ca antag | CHRM1 PAM | CHRM1 antagonist | M1 ag parental | M1 ag
CCOP(=S)(OCC)Oc1cc(C)oc(=O)c1Cl | – | – | – | – | – | –
C[N+](C)(C)CC#CCOC(=O)Nc1cccc(Cl)c1 | – | – | – | 88 | – | 91
CS(=O)(=O)c1ccc(C2=C(CNC(=O)c3nccs3)[C@H]3CC[C@@H](C2)N3CCOc2ccccc2)cc1 | – | – | – | 56 | – | –
CCN1CCN(Cc2cc(Br)cc(OC)c2O)CC1 | – | – | – | 55.6 | – | –
CCOP(=S)(OCC)Oc1cc(C)oc(=O)c1 | – | – | 29 | – | – | –
CN1C2CCC1CC(OC(=O)c1cccc(O)c1)C2 (configuration not stated) | – | – | – | 59 | – | –
CCOC(=O)C(O)(c1ccc(N(CC)S(=O)(=O)c2ccccc2)cc1)C(F)(F)F (configuration not stated) | – | – | – | – | – | –
CS(=O)(=O)c1ccc(C2=C(CNC(=O)c3cccs3)[C@H]3CC[C@@H](C2)N3CCOc2ccccc2)cc1 | – | – | – | 35 | – | –
COC(=O)C1=C(c2ccc(C(C)=O)cc2)C[C@@H]2CC[C@H]1N2C(=O)NCc1ccc(C(F)(F)F)cc1 | – | – | – | – | 24 | 24
CCC(=Nc1ccc2c(c1)CCC2)c1c(O)n(C2CCCCC2)c(=O)[nH]c1=O | – | – | – | – | – | –
CN(C)C(=O)OCc1n(C)cc[n+]1C | – | – | – | – | – | –
C[C@H]1CC[C@@H]2N(C1)C[C@H]1[C@@H]3C[C@H]4[C@@H](CC(=O)[C@H]5C[C@@H](O)CC[C@@]54C)[C@@H]3CC[C@H]1[C@]2(C)O | – | – | – | 86 | – | –
O=[N+]([O-])/C(Cl)=C1\NCCN1Cc1ccc(Cl)nc1 | – | – | – | – | – | –
Oc1c(Br)cc(Br)cc1CN1CCN(Cc2ccccc2)CC1 | – | – | – | – | – | –
CC(C)(C#CC(=O)O)OOC(c1ccccc1)(c1ccccc1)c1ccccc1 | – | – | – | – | – | –
COc1ccc(SCC2CN(C)CCC2c2ccc(F)cc2)cc1 (configuration not stated) | – | – | – | – | – | –
CCC1(Oc2ccccc2)C(=O)NC(=O)NC1=O | – | – | – | – | – | –
CCN(CC)c1ccc(/C=C2\C(=O)NC(=S)N(C)C2=O)o1 | – | – | – | – | 19 | –
O=[N+]([O-])/C=C1/NCCN1Cc1ccc(Cl)nc1 | – | 26 | – | – | – | –
CC1C(c2ccccc2)OC(=O)N1C (configuration not stated) | – | – | – | – | – | –
